Bioassay records deposited in PubChem BioAssay by National Center for Advancing Translational Sciences (NCATS).
A selection: hits, their analogues and other compounds. The true share with any hit is near 19%.
HepG2 tox: HepG2 cytotoxicity, counter-screen for TGF-b inhibitors; Potency, µM (titrated, usually from 46.1 µM), for inactives: top-dose activity change, negative = cytotoxicity, actives largely listed as cytotoxic; hit rate 0.76% among 410,000; AID 588856; HepG2 CAGA-GFP viability, ATP luminescence, 18 h; further: potency means the concentration at half of the fitted maximal effect
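CellTiter-Glo luminescence gave cytotoxicity after 18 hours at 37 degrees C. The cells were HepG2 CAGA-GFP in 1% FBS DMEM, stimulated with 500 pg/mL TGF-beta after compound addition. %Activity was normalised to no-cell wells (complete cell-killing) and DMSO (no toxicity), and curves were fitted and classified.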
DT40 TDP1 CPT: growth inhibition of DT40 Tdp1-/-;hTDP1 cells with camptothecin (screen for TDP1 inhibitors); Potency, µM (series often up to 46.2 µM), for the others: at the highest dose activity change, negative = growth inhibition, most hits filed as inhibitors; chicken DT40 Tdp1-/-;hTDP1 cells + 20 nM CPT, ATP luminescence, 48 h; hit rate 12% among 420,000; further: potency means the concentration at half of the fitted maximal effect; on the % scale 0 is the no-effect control and ±100 the full control effect; nearly all actives have a fitted effect of over 55% in size
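Chicken DT40 Tdp1-/- cells stably complemented with human TDP1 were seeded at 400 cells/well in medium containing 20 nM camptothecin, exposed to pin-transferred compounds, and grown at 37 °C for at least 48 hr. Viability was read as ATP luminescence.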
S-ASM inh: human S-ASM enzyme inhibition | P17405 | placental ASM, HMU-PC fluorogenic substrate, 60 min | Potency, µM (doses to about 57.5 µM), without a hit: top-dose activity change, negative = inhibition, most hits filed as inhibitors | hit rate 0.006% among 340,000; further: potency means the concentration at half of the fitted maximal effect
Target sequence (P17405 47-631 limits assumed): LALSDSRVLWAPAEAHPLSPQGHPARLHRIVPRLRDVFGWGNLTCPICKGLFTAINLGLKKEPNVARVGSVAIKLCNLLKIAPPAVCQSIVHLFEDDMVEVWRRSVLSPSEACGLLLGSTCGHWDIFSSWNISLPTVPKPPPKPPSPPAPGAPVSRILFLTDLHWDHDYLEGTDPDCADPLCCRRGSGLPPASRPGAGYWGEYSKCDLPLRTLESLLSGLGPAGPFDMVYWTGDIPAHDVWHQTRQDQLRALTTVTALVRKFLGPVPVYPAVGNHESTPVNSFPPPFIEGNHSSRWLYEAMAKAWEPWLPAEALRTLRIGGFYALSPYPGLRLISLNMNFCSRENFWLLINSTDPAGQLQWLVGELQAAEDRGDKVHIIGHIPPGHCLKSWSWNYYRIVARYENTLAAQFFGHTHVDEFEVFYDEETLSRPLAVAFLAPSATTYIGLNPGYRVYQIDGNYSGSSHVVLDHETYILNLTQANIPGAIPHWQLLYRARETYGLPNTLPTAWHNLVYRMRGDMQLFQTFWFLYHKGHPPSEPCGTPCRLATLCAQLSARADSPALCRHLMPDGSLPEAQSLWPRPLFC
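Human placenta-derived ASM preincubated with compound 10 min at room temperature, then reacted with 9 uM (final) fluorogenic HMU-PC substrate for 60 min at 37 C. Stop solution raises pH to 10; fluorescence read at Ex 386/Em 447 nm.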
TGFb SMAD3 inh: inhibitors of TGF-b signaling | HepG2 CAGA-GFP TGF-b/SMAD3 reporter, GFP fluorescence, 18 h; TGF-beta stimulated, 500 pg/mL final | Potency, µM (titrated, usually from 46.1 µM), without a hit: at the top dose activity, negative = inhibition, hits mostly inhibitors | hit rate 1.2% among 410,000 | AID 588855; further: potency means the concentration at half of the fitted maximal effect; on the % scale 0 is the no-effect control and ±100 the full control effect; nearly all actives have a fitted effect of over 65% in size
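Smad-responsive CAGA-GFP expression was quantified in HEPG2 cells exposed to compounds and 500 pg/mL final TGF-beta for 18 h at 37 degrees C; unstimulated wells defined full inhibition.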
IL1B secr inh: inflammasome signaling inhibition, IL-1 beta readout; hit rate 4.7% among 360,000; AID 743279; THP-1 LPS/ATP IL-1B secretion, AlphaLISA, 16 h; active compounds read low; activity change, % at 57.5 µM; in the data active means activity change below about -50%; inconclusive means mostly about -30% to -49%; further: on the % scale 0 is the no-effect control and ±100 the full control effect
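Secreted IL-1B measured by AlphaLISA bead assay after 16 h compound exposure of THP-1 cells; compounds (final up to 57.5 uM) added 1 h before LPS (250 ng/mL) and ATP (1.25 mM) stimulation; lower signal means less secretion.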
DT40 TDP1 no CPT: qHTS for Inhibitors of human tyrosyl-DNA phosphodiesterase 1 (TDP1): qHTS in cells in absence of CPT; DT40 Tdp1-/- hTDP1 cells, no CPT, ATP luminescence, 48 h; Potency, µM (titrated, usually from 46.2 µM), for the others: at the top dose activity change, negative = growth inhibition, most hits filed as inhibitors; hit rate 15% among 420,000; AID 686978, 2013; further: potency means the concentration at half of the fitted maximal effect; on the % scale 0 is the no-effect control and ±100 the full control effect; nearly all actives have a fitted effect of over 55% in size
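Luminescent ATP content (CellTiter-Glo) served as the growth readout. Knockout chicken DT40 cells expressing human TDP1 were exposed to compounds without camptothecin for a minimum 48 hr at 37 °C.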
* marks the source's active call; other numbers are inactive results; i = inactive; ? = inconclusive; nt = not tested or not shown. Unless noted, the call rests on the fitted dose curve; in most records, active means well fitted curve in the direction sought with a large enough effect; inconclusive means small, poorly fitted or top-dose-only effect, or another doubt; inactive means no such curve, though single readings can be large; an effect the other way counts as inactive or inconclusive.

SMILES | HepG2 tox | DT40 TDP1 CPT | S-ASM inh | TGFb SMAD3 inh | IL1B secr inh | DT40 TDP1 no CPT
COc1ccc(CNC(=O)Nc2ccc3c(c2)c(=O)n(C)n3Cc2cc(C)cc(C)c2)cc1 | -11% | 21µM* | nt | 24% | 12 | ?
C[C@@H]1CN([C@H](C)CO)C(=O)CCCn2nncc2CO[C@H]1CN(C)Cc1cccc(C(F)(F)F)c1 | -44% | 21µM* | nt | -5% | -2 | -1%
Cc1ccc(S(=O)(=O)N2CCN(C(=O)COC(=O)Cc3ccc(F)cc3)CC2)c(C)c1 | -2% | -2% | -1% | -9% | 12 | -15%
O=C(CN1CCOCC1)NNC(=O)c1ccc(Cl)cc1 | -3% | 13% | -1% | 1% | -2 | 5%
CCn1c(=N)c(C(=O)NCc2ccccc2)cc2c(=O)n3cccc(C)c3nc21 | 8% | -17% | nt | ? | nt | -27%
O=C(CSC1=NCCS1)NC(c1ccccc1)c1ccccc1 | -5% | ? | 4% | -2% | -72* | 16µM*
COc1ccccc1C(CNC(=O)CNC(=O)c1ccc(Cl)c(Cl)c1)N1CCCC1 (stereo not given) | -32% | -10% | 5% | ? | -6 | 16µM*
Cc1ccc(C2(C(F)(F)F)NC(=O)N3N=C4CCCCCN4C3=C2C#N)cc1 (stereo not given) | 11% | -4% | 1% | 5% | 2 | -11%
Cc1ccc(C)c(NC(=O)CSc2nncn3c2cc2sccc23)c1 | -19% | ? | nt | -1% | nt | ?
CC1(C)CCc2cc(O)ccc2O1 | nt | 0% | nt | nt | nt | -4%
CCN(CC(=O)Nc1c(F)cccc1F)C(=O)c1ccc(COc2ccccc2)cc1 | 5% | ? | -2% | -20% | 8 | ?
C[C@H](CO)N1C[C@H](C)[C@@H](CN(C)Cc2ccccc2)Oc2c(NC(=O)C3CCCCC3)cccc2C1=O | -10% | ? | -3% | ? | -72* | ?
CC(C)C[C@H]1COc2cc(N3CCC[C@@H]3CO)ccc2S(=O)(=O)N1 | nt | -18% | nt | nt | 86 | -15%
O=C(N/N=C/c1cc(Cl)cc([N+](=O)[O-])c1O)c1cc(-c2ccccn2)nc2ccccc12 | -27% | 6.5µM* | 0% | ? | 131 | 15µM*
CCN(CC)S(=O)(=O)c1ccc(-c2nnc(SCC(=O)c3ccc(OC)cc3)o2)cc1 | 3% | -20% | 1% | 3% | 20 | -22%
Cn1c(=O)oc2cc(S(=O)(=O)N3CCCC(C(=O)Nc4nccs4)C3)ccc21 (stereo not given) | -14% | ? | 0% | 3% | 3 | 21µM*
Cc1cccc(NC(=O)C(=O)NCCc2csc(-c3ccc(C(F)(F)F)cc3)n2)c1C | 0% | -27% | nt | 5% | nt | -26%
CC(=O)c1ccc(N2CCC(c3cc(-c4ccc(Cl)cc4Cl)n[nH]3)CC2)c([N+](=O)[O-])c1 | -29% | 4.1µM* | ? | ? | -55* | 6.5µM*
O=C(Cn1ncc2c3ccccc3n(Cc3ccccc3)c2c1=O)Nc1ccccc1C(F)(F)F | -3% | ? | nt | -21% | nt | ?
CC12CCC(C3NC(=S)NN=C31)C2(C)C (stereo not given) | 9% | 0% | 7% | 6% | 7 | -1%
